IL1B secr inh: inhibitors of inflammasome signaling (IL-1 beta secretion) | actives 4.7% (n = 360,000) | THP-1 LPS/ATP IL-1B secretion, AlphaLISA, 16 h; hits give low values | AID 743279 | activity change, % at 57.5 µM; in the data active means activity change below about -50%; inconclusive means mostly about -30% to -49%; further: on the % scale 0 is the no-effect control and ±100 the full control effect
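Secreted IL-1B measured by AlphaLISA bead assay after 16 h compound exposure of THP-1 cells; compounds (final up to 57.5 uM) added 1 h before LPS (250 ng/mL) and ATP (1.25 mM) stimulation; lower signal means less secretion.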
TGFb inhibitor: TGF-b pathway inhibition. HepG2 CAGA-GFP TGF-b/SMAD3 reporter, GFP fluorescence, 18 h; TGF-beta stimulated, 500 pg/mL final. Potency, µM (series often up to 46.1 µM), inactives show top-dose activity, negative = inhibition, most hits filed as inhibitors. actives 1.2% (n = 410,000). AID 588855; further: potency means the concentration at half of the fitted maximal effect; on the % scale 0 is the no-effect control and ±100 the full control effect; nearly all actives have a fitted effect of over 65% in size
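HEPG2 CAGA-GFP cells (1000/well, DMEM with 1% FBS) were pre-incubated 2 h at 37 degrees C, given compound by pin tool, then stimulated with TGF-beta at 500 pg/mL final for 18 h before per-cell GFP fluorescence imaging.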
TDP1 cell noCPT: qHTS for Inhibitors of human tyrosyl-DNA phosphodiesterase 1 (TDP1): qHTS in cells in absence of CPT. actives 15% (n = 420,000). AID 686978, 2013. Potency, µM (top dose mostly 46.2 µM), without a hit: top-dose activity change, negative = growth inhibition, hits mostly inhibitors. DT40 Tdp1-/- hTDP1 cells, no CPT, ATP luminescence, 48 h; further: potency means the concentration at half of the fitted maximal effect; on the % scale 0 is the no-effect control and ±100 the full control effect; nearly all actives have a fitted effect of over 55% in size
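Cells were dispensed at 400 per well, compounds added by pin tool, plates incubated ≥48 hr at 37 °C, then CellTiter-Glo added for 30 min at room temperature before luminescence reading. Line: DT40 Tdp1-/- complemented with hTDP1; camptothecin omitted.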
TDP1 cell CPT: DT40-hTDP1 cell growth loss with CPT; Potency, µM (titrated, usually from 46.2 µM), for the others: top-dose activity change, negative = growth inhibition, hits mostly inhibitors; AID 686979; chicken DT40 Tdp1-/-;hTDP1 cells + 20 nM CPT, ATP luminescence, 48 h; actives 12% (n = 420,000); further: potency means the concentration at half of the fitted maximal effect; on the % scale 0 is the no-effect control and ±100 the full control effect; nearly all actives have a fitted effect of over 55% in size
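Chicken DT40 Tdp1-/- cells complemented with human TDP1, 400 cells/well, exposed to compounds plus 20 nM camptothecin for at least 48 h at 37 C; viability read as ATP content by CellTiter-Glo luminescence.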
TDP1 inh: blocks human tyrosyl-DNA phosphodiesterase 1. Q9NUW8. AID 485290. Potency, µM (titrated, usually from 130 µM), for inactives: top-dose activity change, negative = inhibition, actives largely listed as inhibitors. recombinant TDP1, AlphaScreen DNA substrate cleavage. actives 0.28% (n = 350,000); further: potency means the concentration at half of the fitted maximal effect; on the % scale 0 is the no-effect control and ±100 the full control effect; nearly all actives have a fitted effect of over 40% in size
Target sequence (Q9NUW8 whole entry, looked up): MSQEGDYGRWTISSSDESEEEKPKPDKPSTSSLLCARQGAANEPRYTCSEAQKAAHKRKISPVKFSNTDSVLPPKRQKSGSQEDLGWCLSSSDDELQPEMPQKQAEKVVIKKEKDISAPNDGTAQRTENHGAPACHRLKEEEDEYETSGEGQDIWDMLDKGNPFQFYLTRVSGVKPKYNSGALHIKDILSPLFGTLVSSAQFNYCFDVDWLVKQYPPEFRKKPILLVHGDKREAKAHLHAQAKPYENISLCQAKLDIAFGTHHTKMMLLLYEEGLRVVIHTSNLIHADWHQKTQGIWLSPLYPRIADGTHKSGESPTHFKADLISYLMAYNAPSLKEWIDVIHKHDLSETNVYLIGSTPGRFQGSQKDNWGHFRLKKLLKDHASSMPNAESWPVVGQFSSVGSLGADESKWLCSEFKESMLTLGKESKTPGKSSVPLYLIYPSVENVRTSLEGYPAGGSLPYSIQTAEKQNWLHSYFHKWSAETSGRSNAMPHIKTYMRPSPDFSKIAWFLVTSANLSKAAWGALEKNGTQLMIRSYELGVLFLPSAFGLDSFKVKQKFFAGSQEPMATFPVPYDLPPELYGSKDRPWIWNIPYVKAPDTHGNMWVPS
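E. coli-derived human Tdp1, 1 nM final. Cpd preinc 15 min RT; substrate 15 nM final, 5 min RT; AS bead mix 10 ug/ml final, 10 min RT. Signal loss = tyrosine-FITC cleavage. No-enzyme wells = max signal.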
HepG2 viability: HepG2 cytotoxicity, counter-screen for TGF-b inhibitors; HepG2 CAGA-GFP viability, ATP luminescence, 18 h; AID 588856; Potency, µM (series often up to 46.1 µM), without a hit: top-dose activity change, negative = cytotoxicity, usual class: cytotoxic; actives 0.76% (n = 410,000); further: potency means the concentration at half of the fitted maximal effect
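HepG2 CAGA-GFP cells (1000/well, DMEM with 1% FBS) received compound, then TGF-beta at 500 pg/mL final, and were incubated 18 hours at 37 degrees C. Viability was read by CellTiter-Glo luminescence. Media-only wells were set as complete cell-killing and DMSO as no toxicity.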
Active calls of the source: *; ? = inconclusive; · = no result given; [ ] = another dose, or the depositor's remark. Hits are enriched below; roughly 19% of the tested compounds scored in any of these assays. Unless noted, the call rests on the fitted dose curve; in most records, active means well fitted curve in the direction sought with a large enough effect; inconclusive means small, poorly fitted or top-dose-only effect, or another doubt; inactive means no such curve, though single readings can be large; an effect the other way counts as inactive or inconclusive.

SMILES | IL1B secr inh | TGFb inhibitor | TDP1 cell noCPT | TDP1 cell CPT | TDP1 inh | HepG2 viability
COc1ccc2c(-c3ccc(S(N)(=O)=O)cc3)c(-c3ccc(S(C)(=O)=O)cc3)sc2c1 | 8 | -32% | ? | 23µM* | 1% | -34%
COc1cc(C(=O)NCc2ccc3c(c2)CCN3C(=O)c2ccc(Cl)cc2)cc(OC)c1OC | · | ? | 15µM* | 23µM* | 3% | -29%
NC(=S)N/N=C1\CC(c2ccc3c(c2)OCCCO3)Oc2ccc(F)cc21 (configuration not stated) | -71* | ? | 4.6µM* | 2.6µM* | · | 12%
CCN(CC(=O)NC1CCS(=O)(=O)C1)c1ccc([N+](=O)[O-])cc1C#N (configuration not stated) | 12 | 8% | 1% | -24% | 0%[56.1 µM] | -19%
O=C1NC(=S)S/C1=C\c1ccc(SCc2ccccc2)o1 | 5 | -29% | ? | -16% | 3% | -33%
Nc1nc(N)c2cc(Sc3ccc(Cl)cc3)ccc2n1 | ? | ? | 1µM* | 3.7µM* | · | -114%
CCCN1C(C(=O)c2ccccc2)=C(OC(=O)c2ccc(F)cc2)c2ccccc2S1(=O)=O | · | 18µM* | 4.6µM* | 5.2µM* | 6% | -56%
Cc1nc(SCc2ccccc2Cl)c(C#N)c(C)c1C | · | ? | ? | -21% | 2% | 4%
Cc1ccc(S(=O)(=O)N2CCCCC2)cc1NC(=O)c1ccc2c(c1)OCO2 | -3 | -2% | ? | ? | 0% | 3%
Cn1c(=O)c2c(SCc3cccnc3)nc(C3CC3)nc2n(C)c1=O | 6 | 4% | ? | -21% | 8% | -8%
Cc1ccc(CNC(=O)c2ccc(CSCc3c(F)cccc3Cl)o2)cc1 | · | 16µM* | -14% | -30% | 3% | -26%
Cc1ccc(Nc2sc(C(=O)c3ccccc3)c(N)c2S(=O)(=O)c2ccccc2)c(C)c1 | · | -18% | 15µM* | ? | 8% | -11%
CNC(=O)c1ccc(CSc2nc3ccncc3n2Cc2ccc(C)cc2)cc1 | · | ? | ? | ? | 5% | -42%
COc1ccc2sc(-c3ccccc3OC)c(-c3ccc(SC)cc3)c2c1 | 0 | · | 3% | -24% | · | ·
[O-][N+]1=c2ccc(Nc3ccccc3)cc2=NC12CCCCC2 | -98* | 6.3µM* | 4.1µM* | 3.7µM* | 10% | -106%
O=C(Nc1ccncc1)c1ccc2c(c1)S(=O)(=O)c1ccccc1C2=O | 2 | -9% | 12µM* | 15µM* | 0% | -14%
O=C(COC(=O)c1ccc(O)cc1)c1ccc2c(c1)OCCO2 | -9 | -7% | -21% | -5% | -5%[0.505 µM] | -12%
Cc1ccccc1NS(=O)(=O)c1ccc(C(=O)N2CCN(c3ccccc3O)CC2)cc1 | ? | -4% | 15µM* | 12µM* | 3% | 4%
CCc1ccc(-c2nc(CN3CCC(C(=O)NCCc4ccc(C)cc4)CC3)c(C)o2)cc1 | · | ? | ? | -10% | 5% | -20%
CCc1ccccc1NCc1nnc2n1CCCCC2 | · | -8% | -9% | 1% | 3% | -11%
O=c1[nH]c2ccccc2n1Cc1ccc(Cl)cc1 | -4 | -8% | ? | -20% | 7% | -1%
N=c1c(C(=O)NCc2ccc(F)cc2)cc2c(=O)n3ccccc3nc2n1Cc1ccco1 | -26 | -10% | 16µM* | 16µM* | 3% | -6%
CCOc1ccc(C[C@H]2NC(=O)CCSSC[C@@H](C(=O)N3CCC[C@H]3C(=O)N[C@@H](CCCN)C(=O)NCC(N)=O)NC(=O)[C@H](CC(N)=O)NC(=O)[C@H]([C@@H](C)O)NC(=O)[C@H]([C@@H](C)CC)NC2=O)cc1 | · | · | 7% | 0% | 6% | ·
N#Cc1c2c(c(N3CCN(c4ccccn4)CC3)n3c1nc1ccccc13)CCC2 | · | · | · | · | 1% | ·
CCOc1ccc(NC(=O)NCc2ccc3c(c2)OCO3)cc1 | -3 | -1% | 3% | -3% | 2% | 5%
SMILES | IL1B secr inh | TGFb inhibitor | TDP1 cell noCPT | TDP1 cell CPT | TDP1 inh | HepG2 viability
Cc1c(C(=O)N(C)C)sc2c1c(=O)n(-c1ccc(F)cc1)c(=O)n2Cc1ccccc1C#N | · | -2% | -1% | -24% | 1% | -1%
O=C(Nc1ccc(-c2nc3ccccc3[nH]2)cc1)C1CCCO1 (configuration not stated) | -15 | 7% | 15µM* | 18µM* | 11% | 7.1µM*
CCCCCCN1CCN(C2CN(CCc3ccccc3)S(=O)(=O)C2)CC1 (configuration not stated) | -3 | -21% | 16µM* | ? | · | -10%
COc1ccc(OCc2ccc(-c3nc(C#N)c(NCc4cccnc4)o3)o2)cc1 | · | -14% | 18µM* | ? | 11% | -12%
Cc1ccccc1N(CC(=O)NC1CCCCC1)C(=O)CCCC(=O)Nc1ccccn1 | 11 | 6% | ? | 8% | -7% | -14%
COc1cc(OC)c(NC(=O)c2oc3ccc4c(c3c2C)C(=O)CC(C)(C)O4)cc1Cl | · | 8% | -6% | 0% | 5% | -8%
Cc1sc2ncn(CC(=O)N3CCN(c4ccccc4)CC3)c(=O)c2c1S(=O)(=O)N1CCOCC1 | 3 | 1% | ? | 18% | 4% | -9%
CN1CCN(C2=C(Cl)C(=O)N(c3ccc(Cl)c(Cl)c3)C2=O)CC1 | ? | ? | ? | 29µM* | -8% | -61%
CC1(C(=O)NCC2CC2)Cc2c(-c3ccc4c(c3)OCO4)ccnc2O1 (configuration not stated) | 46 | 13% | 5.2µM* | 4.6µM* | · | -19%
COc1ccccc1-c1nc2c(c(SCC(=O)N3CCCCC3)n1)Cc1c(CO)cnc(C)c1O2 | -4 | 35% | 6.5µM* | 9.2µM* | 6% | 5%
Cc1ccc(N2CC(NC(=O)C3CCCC3)CC2=O)cc1C (configuration not stated) | · | -22% | -16% | -1% | 0% | -21%
CS(=O)(=O)N(Cc1nc(-c2ccc(F)cc2)no1)c1ccccc1Cl | ? | ? | ? | 18µM* | · | -17%
COc1ccc(NS(=O)(=O)c2cc(NC(=O)c3cnc(C)cn3)ccc2N2CCCC2)cc1 | -1 | -1% | ? | -24% | 3% | 6%
Cc1cccc(-c2noc(-c3c(C)noc3C)n2)c1 | 30 | 0% | -19% | -4% | -2% | -168%
Cn1c(C(O)c2ccc3c(c2)OCO3)nc2ccccc21 (configuration not stated) | 13 | -22% | ? | 16µM* | 7% | -7%
C=CCc1cccc(/C=N/NC(=O)C(C)Nc2ccc(C)cc2)c1O (configuration not stated) | 0 | ? | 8.2µM* | 16µM* | 8% | -70%
O=C(CCl)Nc1ccc(N=Nc2ccccc2)cc1 | -98* | ? | ? | 2.9µM* | 2% | 22µM*
